In test [1] the target is Cytochrome P450 1A2 (Homo sapiens) (UniProt P05177). Briefly: p450-cyp1a2 (AID 410; calls by dose curve; also: potency is read from the fitted curve at half-maximal effect). The gist of the method: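 O-Demethylation of luciferin 6' methyl ether by human CYP1A2 is monitored as luciferase luminescence. Substrate sits at Km (100uM); enzyme is 20nM. Values are scaled to 57 uM furafylline as maximal inhibition.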
Test [2] deals with Glucocorticoid receptor (Homo sapiens) (UniProt P04150). Briefly: GR-GFP Redistribution (AID 450;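 active = compounds whose dose series gives a full or clear partial fitted curve of increased nuclear translocation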; also: potency is read from the fitted curve at half-maximal effect).
Test [3] shares this target. Briefly: GR-EFC Redistribution (AID 451; calls by dose curve; also: potency is read from the fitted curve at half-maximal effect). The note with it: CHO-K1 GR-EFC translocation, beta-gal luminescence, 2 h. In short, it runs like this:
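Translocation of GR-ED fusion to nuclear EA restores b-gal, read by luminescence after 1 h room-temperature detection. Engineered CHO-K1 biosensor cells, 1,000/well, exposed 2 h at 37 C to titrations up to 46 uM final.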

For test [4], the target named is Mitogen-activated protein kinase 10 (Mus musculus) (UniProt Q61831). Briefly: JNK3 AlphaScreen Assay (AID 530; active = well fitted curve in either direction with a large enough effect, not every such curve was filed as active;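 also: kinase came from lysate of stimulated human HepG2 cells; signal reports phosphorylation of biotinylated GST-cJun 1-79 at Ser73 with 10 µM ATP; % is scaled to controls: 0 for no effect and ±100 for the full control effect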). The gist of the method: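 qHTS titrations with 15 min compound pre-incubation before adding ATP (10 uM final). Read-out: AlphaScreen of Ser73-phosphorylated biotin-GST-cJun using HepG2 lysate JNK3 activated by IL-1β and TNFα.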
The target in test [5] is 3',5'-cyclic-AMP phosphodiesterase 4B (Homo sapiens) (UniProt Q07343). Briefly: qHTS Assay for Inhibitors of PDE-IV (AID 607; active = well fitted activation curve with a large enough effect in the main read-out, with a control signal flat, not every such curve was filed as active; also: % of control where 0% means no effect). In short, it runs like this:
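Cell-based read-out of cAMP via a modified cyclic nucleotide-gated channel and membrane potential dye (535/590 nm) in HEK293 cells expressing PDE4 endogenously. Compounds tested up to 22.9 uM final; 100 uM RO 20-1724 reference.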

In test [6] the target is Cytochrome P450 2D6 (Homo sapiens) (UniProt P10635). Briefly: qHTS Assay for Inhibitors and Substrates of Cytochrome P450 2D6 (AID 891). Also: nearly all actives have a fitted effect of over 60% in size. Also: potency is read from the fitted curve at half-maximal effect. In short, it runs like this:
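Luminescent read-out of luciferin formed by 5 nM human CYP2D6 demethylating 30 uM Luciferin-ME EGE (Km level) over 60 min at room temperature after NADPH regeneration addition. Data normalized to full inhibition by 1.43 uM quinidine.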

In test [7] the target is Cytochrome P450 2C9 (Homo sapiens) (UniProt P11712). Briefly: qHTS Assay for Inhibitors and Substrates of Cytochrome P450 2C9 (AID 883). Also: nearly all actives have a fitted effect of over 60% in size. Also: potency is read from the fitted curve at half-maximal effect. In short, it runs like this:
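Inhibition of CYP2C9 is scored as loss of luminescence, with 57uM sulphaphenazole defining 100% inhibition. Substrate Luciferin-H is used at 100uM, equal to its KM; enzyme at 10nM in 25mM KPO4, 60 min at 37C with NADPH regeneration.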

Test [8] concerns the target Cytochrome P450 3A4 (Homo sapiens) (UniProt P08684). Briefly: qHTS Assay for Inhibitors and Substrates of Cytochrome P450 3A4 (AID 884). Also: potency is read from the fitted curve at half-maximal effect; nearly all actives have a fitted effect of over 50% in size. The gist of the method: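 Luminescent readout of luciferin produced by CYP3A4 (20 nM) dealkylation of Luciferin-PPXE, 25 uM (its KM). NADPH-driven reaction ran 60 min at RT after 10 min compound preincubation; data scaled to 57 uM ketoconazole as 100% inhibition.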

Test [9] has the same target. Briefly: qHTS Assay for Activators of Cytochrome P450 3A4 (AID 885). Also: nearly all actives have a fitted effect of over 65% in size. In short, it runs like this:
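Luminescent readout of luciferin formed from 25 uM Luciferin-PPXE (KM level) by 20 nM CYP3A4 in 200 mM KPO4, with 60 min NADPH-driven reaction at room temperature after 10 min compound exposure. Ketoconazole (57 uM) defined 100% inhibition.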

In test [10] the target is DNA dC->dU-editing enzyme APOBEC-3G (Homo sapiens) (UniProt Q9HC16). Briefly: qHTS for inhibitors of Vif-A3G interactions: Validation (AID 588379). Also: 0% is about no effect. In short, it runs like this:
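Yellow fluorescence (Ex 488, Em 500-530) of Vif-coexpressing HeLa A3G-eYFP cells, scanned by Acumen cytometer, reports blocked A3G degradation. Cells plated at 700/well overnight at 37 deg C before compound addition, then a further overnight compound incubation at 37 deg C.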

Test [11] has as its target Cytochrome P450 2C19 (Homo sapiens) (UniProt P33261). Briefly: qHTS Assay for Inhibitors and Substrates of Cytochrome P450 2C19 (AID 899). Also: nearly all actives have a fitted effect of over 60% in size. Also: potency is read from the fitted curve at half-maximal effect. As to activity, negative = inhibition: % is scaled to controls: 0 for no effect and ±100 for the full control effect. The gist of the method: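 5nM enzyme + 10uM Luciferin-H EGE (=KM), 50mM KPO4; cpd pin-transferred, 10 min 37C; NADPH regen, 60 min 37C; stopped w/ luciferin detection reagent, 20 min; luminescence. Normalized to 57uM ketoconazole (AC100).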

Test [12] in a line: Stat Signaling Pathway (AID 446; active = well fitted curve in either direction with a large enough effect, not every such curve was filed as active;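 also: ME-180 cervical cancer cells given 40 pM IL-6 alongside compound; SIE-controlled beta-lactamase reporter measured as 460/530 nm FRET emission ratio; % is scaled to controls: 0 for no effect and ±100 for the full control effect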). The note with it: ME-180 (cervical carcinoma) SIE beta-lactamase reporter, IL-6 stimulated, 5 h; at 17.2 µM (top of the series) unless noted. The gist of the method:
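FRET read-out (405 nm excitation, 460/530 nm emission) of a beta-lactamase reporter under a STAT-inducible element in ME-180 cervical carcinoma cells. Cells with compound receive 40 pM IL-6 for 5 h. Values are normalised to AC90 stimulation and AC90 JAK-inhibitor controls.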

Test [13] concerns the target Guanine nucleotide-binding protein G(i) subunit alpha-1 (Homo sapiens) (UniProt P63096). Briefly: qHTS Assay for Inhibitors of RGS12 GoLoco Motif Activity (Green Fluorophore) (AID 879).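 Also: 0% = labeled peptide with Gαi1 and full inhibition = labeled peptide alone without protein; negative values mean loss of peptide binding seen as reduced polarization.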 In short, it runs like this:
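A drop in FITC polarization marked displacement of the FITC-tagged RGS12 GoLoco peptide (10 nM) from Gαi1 (50 nM). Compounds were incubated 10 min at room temperature in Tris pH 7.5 buffer containing 150 mM NaCl, 0.1 mM GDP and 0.05% NP40; unlabeled peptide titration served as control.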

The target of test [14] is Muscarinic acetylcholine receptor M1 (Rattus norvegicus) (UniProt P08482). Briefly: qHTS Assay for Antagonists of Acetylcholine Muscarinic M1 Receptor: Kinetic Measurement of Intracellular Calcium Response (AID 943). Also: potency is read from the fitted curve at half-maximal effect; nearly all actives have a fitted effect of over 75% in size. In short, it runs like this:
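Antagonism is measured as inhibition of the carbachol-evoked calcium rise in CHO cells transfected with rat M1. Cells are dye-loaded, exposed to compound for 10 min, then stimulated with 100 nM carbachol (EC80).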

Test [15] concerns the target Pyruvate kinase (Leishmania mexicana) (UniProt Q27686). Briefly: qHTS Validation Assay for Inhibitors of Leishmania Mexicana Pyruvate Kinase (AID 945).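 Also: 0% = DMSO only neutral control wells.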 The gist of the method: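 Eight-point qHTS titrations in triplicate, data normalized to DMSO neutral control. Reaction: 0.2 nM LmPYK E451W mutant, 0.5 mM PEP, 0.1 mM ADP, 7 mM MgCl2, pH 7.2, one hour at room temperature; luminescent ATP detection.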

The target of test [16] is Pyruvate kinase PKM (Homo sapiens) (UniProt P14618). Briefly: qHTS Assay for Activators of Human Muscle Pyruvate Kinase (AID 954; active = well fitted curve in the direction sought with a large enough effect, not every such curve was filed as active;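 also: 0% = uninhibited enzyme and -100% = no enzyme or full thiadiazolimine inhibition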). In short, it runs like this:
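ATP production by PKM2 detected via luciferase luminescence after 1 h room-temperature reaction (0.1 nM enzyme, PEP at Km 0.5 mM, ADP 0.1 mM, pH 7.2 imidazole buffer). Inhibition scaled to no-enzyme control; activation referenced to 0.3 nM enzyme wells.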

Test [17] deals with Alpha-galactosidase A (Homo sapiens) (UniProt P06280). Briefly: Counterscreen for Glucocerebrosidase Inhibitors: qHTS Assay for Human alpha-Galactosidase at pH 4.5 (AID 992). Also: 0% is about no effect. In short, it runs like this:
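Fluorogenic 1536-well qHTS at pH 4.5 (citrate, Tween-20): 2 nM enzyme, 80 uM 4-MU-alpha-galactoside, 20 min room temperature, NaOH/glycine stop. Titration 0.7 nM to 77 uM, data normalized to no-enzyme and full-activity controls, Hill-fitted AC50.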

The target in test [18] is alpha-glucosidase (Oryza sativa, rice) (UniProt Q653V4). Briefly: Counterscreen for Glucocerebrosidase Inhibitors: qHTS Assay for Rice alpha-Glucosidase at pH 5.0 (AID 997).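 Also: 0% = full activity with enzyme and -100% = basal without enzyme.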 The gist of the method: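 Endpoint fluorogenic assay at pH 5.0: compounds (0.7 nM to 77 uM) titrated against 4 nM rice enzyme and 400 uM 4-MU-alpha-glucoside for 20 min at room temperature; NaOH/glycine stop, read ex 365/em 440 nm, Hill-fitted AC50.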

A number with no mark means an inactive call. Inconclusive results are not listed. Active and inactive are the calls of the source. Unless noted, calls follow the shape of the dose curve; as a rule, active = well fitted curve in the direction sought with a large enough effect; inconclusive = small, poorly fitted or top-dose-only effect, or another doubt; inactive = no such curve, though single readings can be large; an effect the other way counts as inactive or inconclusive.

Chain of Cytochrome P450 2D6 (Homo sapiens) (P10635 whole entry, looked up): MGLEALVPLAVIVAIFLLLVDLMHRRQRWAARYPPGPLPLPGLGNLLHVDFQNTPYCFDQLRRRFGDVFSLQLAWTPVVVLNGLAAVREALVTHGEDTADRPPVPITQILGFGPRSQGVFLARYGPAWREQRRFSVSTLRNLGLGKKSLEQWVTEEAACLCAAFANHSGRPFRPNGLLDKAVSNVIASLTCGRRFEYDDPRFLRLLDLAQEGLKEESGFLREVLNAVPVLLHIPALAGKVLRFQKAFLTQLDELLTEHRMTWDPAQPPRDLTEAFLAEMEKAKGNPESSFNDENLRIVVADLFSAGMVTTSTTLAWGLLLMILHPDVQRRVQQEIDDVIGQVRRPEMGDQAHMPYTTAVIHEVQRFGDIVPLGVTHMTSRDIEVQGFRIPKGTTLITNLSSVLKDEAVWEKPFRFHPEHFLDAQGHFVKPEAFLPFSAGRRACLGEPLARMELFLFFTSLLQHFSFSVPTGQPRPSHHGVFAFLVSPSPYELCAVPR
Chain of Cytochrome P450 3A4 (Homo sapiens) (P08684 whole entry, looked up): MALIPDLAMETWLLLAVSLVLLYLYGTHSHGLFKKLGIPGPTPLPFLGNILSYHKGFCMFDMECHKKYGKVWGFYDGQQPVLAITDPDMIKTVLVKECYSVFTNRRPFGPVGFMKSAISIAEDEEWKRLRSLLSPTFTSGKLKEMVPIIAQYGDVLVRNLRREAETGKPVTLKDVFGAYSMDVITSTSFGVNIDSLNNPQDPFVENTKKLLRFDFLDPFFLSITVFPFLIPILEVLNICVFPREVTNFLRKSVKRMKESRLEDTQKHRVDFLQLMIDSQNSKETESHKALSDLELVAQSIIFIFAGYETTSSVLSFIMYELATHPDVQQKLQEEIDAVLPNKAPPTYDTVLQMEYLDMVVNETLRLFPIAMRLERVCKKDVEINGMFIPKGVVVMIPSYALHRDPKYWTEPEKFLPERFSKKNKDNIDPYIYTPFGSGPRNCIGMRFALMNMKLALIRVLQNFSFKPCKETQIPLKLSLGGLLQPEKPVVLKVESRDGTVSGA
Chain of Cytochrome P450 1A2 (Homo sapiens) (P05177 whole entry, looked up): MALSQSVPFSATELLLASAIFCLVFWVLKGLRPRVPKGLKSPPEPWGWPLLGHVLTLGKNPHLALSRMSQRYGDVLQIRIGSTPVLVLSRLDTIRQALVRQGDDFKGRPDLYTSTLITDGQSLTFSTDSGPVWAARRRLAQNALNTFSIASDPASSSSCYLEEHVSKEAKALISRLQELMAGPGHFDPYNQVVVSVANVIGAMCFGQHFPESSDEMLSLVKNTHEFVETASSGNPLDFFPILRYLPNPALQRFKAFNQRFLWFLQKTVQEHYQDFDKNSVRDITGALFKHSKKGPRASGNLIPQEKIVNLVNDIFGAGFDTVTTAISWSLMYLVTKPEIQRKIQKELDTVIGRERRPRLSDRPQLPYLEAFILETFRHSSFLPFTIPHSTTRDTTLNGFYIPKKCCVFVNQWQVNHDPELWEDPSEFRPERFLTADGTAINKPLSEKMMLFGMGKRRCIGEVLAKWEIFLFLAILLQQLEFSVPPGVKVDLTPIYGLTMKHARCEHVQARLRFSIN
Chain of 3',5'-cyclic-AMP phosphodiesterase 4B (Homo sapiens) (Q07343 whole entry, looked up): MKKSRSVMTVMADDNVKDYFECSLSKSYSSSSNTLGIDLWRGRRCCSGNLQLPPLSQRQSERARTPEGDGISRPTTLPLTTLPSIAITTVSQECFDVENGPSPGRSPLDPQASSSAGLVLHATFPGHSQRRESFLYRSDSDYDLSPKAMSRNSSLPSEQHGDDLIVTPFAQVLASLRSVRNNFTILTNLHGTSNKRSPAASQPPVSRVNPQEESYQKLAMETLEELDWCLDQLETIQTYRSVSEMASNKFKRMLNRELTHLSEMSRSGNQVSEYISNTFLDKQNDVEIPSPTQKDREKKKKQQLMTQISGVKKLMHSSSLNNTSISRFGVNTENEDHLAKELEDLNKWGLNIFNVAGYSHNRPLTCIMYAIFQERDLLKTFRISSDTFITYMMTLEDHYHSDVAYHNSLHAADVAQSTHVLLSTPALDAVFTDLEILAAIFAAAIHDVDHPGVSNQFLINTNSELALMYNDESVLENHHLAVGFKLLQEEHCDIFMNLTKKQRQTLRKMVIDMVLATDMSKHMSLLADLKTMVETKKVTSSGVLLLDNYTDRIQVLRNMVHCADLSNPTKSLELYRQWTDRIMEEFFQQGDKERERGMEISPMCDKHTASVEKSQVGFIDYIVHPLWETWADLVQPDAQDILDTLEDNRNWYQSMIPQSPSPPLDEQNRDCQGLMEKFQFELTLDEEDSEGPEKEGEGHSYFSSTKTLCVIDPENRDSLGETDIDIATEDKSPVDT
Chain of Glucocorticoid receptor (Homo sapiens) (P04150 whole entry, looked up): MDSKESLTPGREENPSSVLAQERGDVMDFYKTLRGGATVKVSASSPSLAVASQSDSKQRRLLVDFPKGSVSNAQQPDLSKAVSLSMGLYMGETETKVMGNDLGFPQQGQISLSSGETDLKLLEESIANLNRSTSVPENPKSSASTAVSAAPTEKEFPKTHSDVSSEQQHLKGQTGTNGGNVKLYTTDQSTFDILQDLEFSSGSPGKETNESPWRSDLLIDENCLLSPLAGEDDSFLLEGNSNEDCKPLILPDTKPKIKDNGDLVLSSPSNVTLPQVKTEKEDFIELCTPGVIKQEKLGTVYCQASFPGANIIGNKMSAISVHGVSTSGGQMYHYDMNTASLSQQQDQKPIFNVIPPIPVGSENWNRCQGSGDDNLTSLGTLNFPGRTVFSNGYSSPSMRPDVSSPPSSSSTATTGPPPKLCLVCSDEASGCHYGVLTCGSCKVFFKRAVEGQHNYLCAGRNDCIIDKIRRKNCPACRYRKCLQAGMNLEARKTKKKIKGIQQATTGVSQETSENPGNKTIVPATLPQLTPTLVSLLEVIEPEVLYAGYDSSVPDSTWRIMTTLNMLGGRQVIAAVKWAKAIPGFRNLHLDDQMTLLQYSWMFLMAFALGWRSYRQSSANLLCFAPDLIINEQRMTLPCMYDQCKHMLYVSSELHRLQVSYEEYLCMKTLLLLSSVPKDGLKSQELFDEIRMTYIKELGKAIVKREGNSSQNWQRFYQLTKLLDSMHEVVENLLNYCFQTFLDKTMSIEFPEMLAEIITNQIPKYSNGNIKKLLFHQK
Chain of Cytochrome P450 2C19 (Homo sapiens) (P33261 whole entry, looked up): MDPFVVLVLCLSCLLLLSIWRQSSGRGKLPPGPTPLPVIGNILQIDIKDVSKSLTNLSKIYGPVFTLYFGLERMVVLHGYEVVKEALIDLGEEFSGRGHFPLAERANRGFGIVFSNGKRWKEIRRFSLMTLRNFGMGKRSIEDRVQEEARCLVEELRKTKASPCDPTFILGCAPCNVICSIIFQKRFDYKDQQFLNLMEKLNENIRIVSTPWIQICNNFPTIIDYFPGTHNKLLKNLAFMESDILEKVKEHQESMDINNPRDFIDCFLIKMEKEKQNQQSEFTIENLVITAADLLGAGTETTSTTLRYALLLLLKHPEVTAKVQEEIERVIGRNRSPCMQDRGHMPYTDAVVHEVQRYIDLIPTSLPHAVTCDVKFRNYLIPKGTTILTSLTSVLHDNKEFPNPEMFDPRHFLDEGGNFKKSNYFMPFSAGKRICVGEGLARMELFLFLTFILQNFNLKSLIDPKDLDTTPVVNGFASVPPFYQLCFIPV
Chain of Cytochrome P450 2C9 (Homo sapiens) (P11712 whole entry, looked up): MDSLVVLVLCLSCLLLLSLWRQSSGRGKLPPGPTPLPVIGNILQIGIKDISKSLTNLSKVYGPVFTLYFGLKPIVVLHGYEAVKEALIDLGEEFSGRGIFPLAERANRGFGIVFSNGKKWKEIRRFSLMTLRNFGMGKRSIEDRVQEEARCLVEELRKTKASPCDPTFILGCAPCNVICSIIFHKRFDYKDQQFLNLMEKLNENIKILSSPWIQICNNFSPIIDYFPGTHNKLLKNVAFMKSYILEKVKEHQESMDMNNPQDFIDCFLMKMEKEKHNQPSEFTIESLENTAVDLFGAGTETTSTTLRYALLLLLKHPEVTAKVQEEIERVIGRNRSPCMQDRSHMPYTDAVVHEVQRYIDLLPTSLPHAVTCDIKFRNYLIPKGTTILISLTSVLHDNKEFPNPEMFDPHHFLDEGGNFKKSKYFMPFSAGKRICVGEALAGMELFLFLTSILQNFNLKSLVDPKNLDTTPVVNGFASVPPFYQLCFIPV
Chain of DNA dC->dU-editing enzyme APOBEC-3G (Homo sapiens) (Q9HC16 whole entry, looked up): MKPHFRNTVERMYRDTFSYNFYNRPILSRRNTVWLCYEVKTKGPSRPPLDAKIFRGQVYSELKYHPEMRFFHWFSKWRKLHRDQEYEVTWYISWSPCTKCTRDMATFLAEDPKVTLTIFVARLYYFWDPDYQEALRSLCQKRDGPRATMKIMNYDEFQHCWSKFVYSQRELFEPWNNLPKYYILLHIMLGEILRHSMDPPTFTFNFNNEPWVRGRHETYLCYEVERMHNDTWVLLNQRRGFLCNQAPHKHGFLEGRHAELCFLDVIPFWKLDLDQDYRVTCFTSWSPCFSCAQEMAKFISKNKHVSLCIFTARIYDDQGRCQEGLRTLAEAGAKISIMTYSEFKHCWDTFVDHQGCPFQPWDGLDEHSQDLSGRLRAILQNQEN
Chain of Guanine nucleotide-binding protein G(i) subunit alpha-1 (Homo sapiens) (P63096 whole entry, looked up): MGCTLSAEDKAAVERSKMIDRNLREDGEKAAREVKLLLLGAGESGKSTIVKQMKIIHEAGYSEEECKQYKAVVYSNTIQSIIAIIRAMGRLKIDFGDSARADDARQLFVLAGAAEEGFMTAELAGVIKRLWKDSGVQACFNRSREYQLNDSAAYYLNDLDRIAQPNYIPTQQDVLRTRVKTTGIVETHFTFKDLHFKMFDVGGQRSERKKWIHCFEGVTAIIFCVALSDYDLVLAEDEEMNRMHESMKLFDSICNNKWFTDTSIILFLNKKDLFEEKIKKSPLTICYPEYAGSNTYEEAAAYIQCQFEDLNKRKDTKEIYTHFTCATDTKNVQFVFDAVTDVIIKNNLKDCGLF

Take `CC(=O)[C@H]1[C@H]2[C@H](C(=O)[C@@H]3OC[C@H]2O3)[C@@H]2c3ccccc3C=CN12`: the Potency in [1] is 31.6 µM (active); in test [2], above 46 µM; in test [3] it was above 46 µM. The Potency entry in [4], in test [5] and in test [6] was “inactive” in each case.

On to `COc1ccc2oc(-c3ccccc3)c(OC)c(=O)c2c1`, for which the Potency was 0.501 µM (active) in test [1]; above 46 µM in test [2]; above 46 µM in [3]; 25.1 µM (active) in test [7]; 31.6 µM (active) in test [8]. The Potency result in [4], in [5] and in test [9] was “inactive” in each case. For the same compound, in [10], the compound was called inactive.

With `CN1CCc2cc3c(cc2C(=O)Cc2ccc4c(c2C1)OCO4)OCO3`, the Potency is 39.8 µM (active) in test [1]; above 46 µM in [2]; above 46 µM in test [3]; 0.0501 µM (active) in test [6]; 10 µM (active) in test [11]. The Potency result in test [4], in test [7] and in test [9] was “inactive” each time. In test [10], the result was inactive.

Consider `CCCc1c(OCCCOc2ccc(OCC(=O)O)cc2)ccc(CC=O)c1O`, for which the Potency in [1] was 31.6 µM (active); in test [2], above 46 µM; in test [3] it was above 46 µM. Besides, the Potency result in [4] and in test [5] was “inactive” throughout. Moreover, the compound was called inactive in test [10].

For the compound `Cc1ccc(C[C@H](Cc2nc3ccccc3[nH]2)c2nc3ccccc3[nH]2)cc1`, the Potency is 3.98 µM (active) in test [1]; above 46 µM in [2]; above 46 µM in [3]; 12.6 µM (active) in test [7]; 0.0794 µM (active) in test [6]; 5.01 µM (active) in test [11]. The Potency entry in [4] and in test [5] was “inactive” throughout.

Take `CN1CCN([C@@H]2Cc3ccccc3Sc3ccc(Cl)cc32)CC1`: the Potency was 12.6 µM (active) in [1], above 46 µM in test [2], 0.398 µM (active) in test [6] and 1.78 µM (active) in test [14]. Also, in test [12], the activity, negative = inhibition was 2.01% [at 38 µM]. In addition, the compound was called inactive in test [13], in test [16], in test [17] and in test [18]. Moreover, the Potency result in [9] and in test [15] was “inactive” in each case.

On to `CC(=O)Oc1ccc(/C=C\C(=O)C[C@@H]2O[C@@H](Oc3cc(OC(C)=O)c4c(c3)O[C@@H](c3ccc(OC(C)=O)cc3)CC4=O)[C@H](OC(C)=O)[C@H](OC(C)=O)[C@@H]2OC(C)=O)cc1`, for which the Potency entry in test [1], in test [4], in test [5], in [7], in [6] and in [11] was “inactive” in each case. Also, the Potency in test [2] and in test [3] was above 46 µM in each case.

With `O=c1c2ccccc2oc2cc(O)c([C@@H]3COC[C@@H](CO)[C@@H](O)[C@@H](O)[C@H]3O)c(O)c12`, the Potency result in [1], in test [4], in test [5], in test [7], in [6] and in [11] was “inactive” throughout. Moreover, the Potency in test [2] and in test [3] was above 46 µM in each case.

Values taken from PubChem BioAssay (NCATS).
